In all, about 1,200 compounds went through this assay and about 400 (33%) were called active. Not all results are given here. Results with a measured potency or affinity are listed apart. Values without a mark were called inactive. No rule for the calls is given here.
Assay: mammalian cell cytotoxicity, dose response, cytotoxicity control (AID 434958);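 also: cells exposed to compound for 72 hours before readout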
Conditions: cytotoxicity counter-screen; series mostly up to 40 µM; viability: at the top concentration

Compared with `COc1ccc(NC(=O)CCc2ccccc2)cc1NC(=O)c1ccco1`, `COc1ccc2ccccc2c1/C=N/NC(=O)c1cccc(C)c1` is lower in “viability” value: 85.7% for the first, 80.4% for the second.

First: C=CCOc1ccc(C2N3CC4(C)CN2CC(CCC)(C3)C4=O)cc1 (stereo unspecified)
Second: CCOc1ccc(N2C(=O)CC(N)C2=O)cc1 (stereo unspecified)
The “viability” value of the first is lower: 97.2% for the first, 101% for the second.

Compared with `CC(C(=O)Nc1nc2ccccc2[nH]1)N1C(=O)C2CC=CCC2C1=O` (stereo unspecified), `Cc1cc(C)c(OCC(=O)Nc2nc3ccccc3[nH]2)c(C)c1` is lower in “viability” value: 99.8% for the first, 90.8% for the second.

Going from `CCC(=O)NC(=S)Nc1ccc(-c2nc3ccccc3s2)cc1` to `CC(=O)Nc1scc(C)c1-c1nc2ccccc2s1`, the “viability” value falls from 98.2% to 88.1%.

First: CCOc1ccc(S(=O)(=O)n2nnc3ccccc32)cc1C(C)C
Second: CCOC(OCC)c1cn(Cc2ccc3c(c2)C(=O)c2ccccc2C3=O)nn1
The “viability” value of the first is higher: 102% for the first, 92.2% for the second.

Going from `COC(=O)c1c(-c2ccc(OC)cc2)oc2ccc(-c3cc(OC)c(OC)c(OC)c3)cc12` to `COCCOC(=O)c1c(C)oc2ccc(OC(=O)c3c(OC)cccc3OC)cc12`, the “viability” value falls from 81.5% to 80.5%.

First: O=C(NCCC1=CCCCC1)NC1CCCCC1
Second: O=C(NC1CCCCCCC1)c1ccc(Br)cc1
The “viability” value of the first is higher: 105% for the first, 97% for the second.

Going from `CCC1CCCCN1C(=O)CSc1nnc(-c2ccc(Cl)s2)o1` (stereo unspecified) to `O=C(CSc1nnc(-c2ccncc2)o1)c1cccc([N+](=O)[O-])c1`, the “viability” value rises from 98% to 99%.

Compared with `O=C(NCc1ccco1)c1cc2n(n1)C(C(F)(F)F)CC(c1ccc(F)cc1)N2` (stereo unspecified), `Cc1ccc(NC(=O)CSc2n[nH]c(-c3ccco3)n2)cc1` is higher in “viability” value: 92.2% for the first, 95.4% for the second.

Going from `O=C(CN1CCN(c2ccccn2)CC1)Nc1ccc(Cl)c(C(F)(F)F)c1` to `CC(=O)c1ccc(N2CCN(c3ncc(C(F)(F)F)cc3Cl)CC2)cc1`, the “viability” value falls from 95.8% to 81.7%.

First: N#Cc1ccc(NC(=O)COC(=O)C2=COCCO2)cc1
Second: CCOc1ccc(NC(=O)/C(C#N)=C/c2cn(CC(=O)O)c3ccccc23)cc1
The “viability” value of the first is higher: 109% for the first, 102% for the second.

Going from `CCOC(=O)c1c(C)oc2c1c(CN1CCN(C(=O)OCC)CC1)c(O)c1ccccc12` to `CCN(CC)C(=O)Cn1cc(C(=O)C(=O)N2CCN(c3ccccc3)CC2)c2ccccc21`, the “viability” value rises from 86.2% to 96.2%.

First: COc1cc2c(cc1OC)C(c1ccccc1)CC2=O (stereo unspecified)
Second: COC(=O)CN1C(CN2CCOCC2)=Nc2ccc(Br)cc2C1c1ccccc1 (stereo unspecified)
The “viability” value of the first is lower: 85.2% for the first, 89.5% for the second.

Compared with `Cc1ccccc1Cn1cc(NC(=O)CSc2nc3c(c(C(F)(F)F)n2)CCc2ccccc2-3)cn1`, `Cc1ccc(CNC(=O)c2ccccc2NC(=O)CSc2nnnn2C)cc1` is higher in “viability” value: 90.7% for the first, 102% for the second.

Going from `CCO[C@H]1OC(C(=O)NCc2nc3ccccc3[nH]2)=C[C@@H](c2cn(C(C)=O)c3ccccc23)[C@@H]1CCCO` to `O=C(COc1ccc2ccccc2c1)Nc1nc2ccccc2[nH]1`, the “viability” value rises from 81.8% to 104%.

First: CCCc1c(C)nc2c(OC)cccc2c1SCC(=O)O
Second: CCN(CC)C(=O)CSc1nnc2nnc3cc(OC)ccc3n12
The “viability” value of the first is higher: 107% for the first, 102% for the second.

Going from `O=C(O/N=C\c1ccc(N2CCCCC2)c([N+](=O)[O-])c1)c1c(F)cccc1F` to `CCN(CC)C(=O)C1CCCN(c2ccc([N+](=O)[O-])cc2/C=N/NC(=O)c2cccc(O)c2)C1` (stereo unspecified), the “viability” value falls from 95.2% to 84.6%.

Going from `c1ccc2c(c1)Cn1nc(Cc3nc4c(s3)CCCC4)nc1-2` to `CCc1cc2c(=O)nc3n(c2s1)Cc1ccccc1/C3=C(/O)c1ccc(F)cc1`, the “viability” value falls from 108% to 85.5%.

Compared with `COc1ccc2nc(NC(=O)NC3CCCCC3)sc2c1`, `O=C(NCc1ccc2c(c1)OCO2)C(=O)NC1CCCCC1` is lower in “viability” value: 92.6% for the first, 85.3% for the second.

Going from `O=C(Nc1ccc(Cl)cc1F)c1cccc2ccccc12` to `O=C(NCc1ccc2c(c1)OCO2)Nc1ccc2ccccc2c1`, the “viability” value falls from 95.1% to 86.2%.

Going from `CCc1ccccc1NC(=O)CNC(=O)c1cc(C2CC2)nn1-c1ccccc1` to `CNc1ccccc1NC(=O)C1CCCN1C(=O)OCc1ccccc1` (stereo unspecified), the “viability” value rises from 93.1% to 101%.

Compared with `CN1C/C(=N\S(=O)(=O)c2ccccc2)N(C)C1=O`, `Cc1nn(-c2ccccc2)cc1/C=N/NC(N)=S` is higher in “viability” value: 92.3% for the first, 106% for the second.

First: Cn1cccc1/C=C1/C(=O)NC(=O)N(Cc2ccc(F)cc2)C1=O
Second: O=C(N/N=C/c1c(O)n(Cc2ccc(F)cc2)c(=S)[nH]c1=O)c1ccncc1
The “viability” value of the first is lower: 92.6% for the first, 99.3% for the second.

Going from `COCCNC(=S)N/N=C1\CC(C)CC(C)(C)C1` (stereo unspecified) to `CCCCn1nc2cc(C(=O)NCC34CC5CC(CC(C5)C3)C4)ccc2c1OCC`, the “viability” value falls from 94.2% to 83.6%.

Compared with `CC(=O)Nc1cccc(-n2nnc(SCC(=O)Nc3ccc(F)c(Cl)c3)n2)c1`, `O=C(CSc1nnc(-c2cnccn2)n1Cc1ccco1)Nc1ccc(Br)cc1` is higher in “viability” value: 91.8% for the first, 100% for the second.

First: CSc1ccc(/C=C/C(=O)Nc2ccccc2)cc1
Second: CCN(CCNC(=O)Nc1ccc(Cl)cc1)c1ccccc1
The “viability” value of the first is lower: 92.7% for the first, 103% for the second.

Compared with `CCCC(C)NC(=O)c1ccc(OCc2ccc(Cl)cc2)c(OC)c1` (stereo unspecified), `COc1cc(/C=C/c2ccc3cccc([N+](=O)[O-])c3n2)ccc1OCC(=O)O` is higher in “viability” value: 80% for the first, 107% for the second.

First: Cc1ccc(C)c(N2CCN(C3CCCC(C)C3)CC2)c1 (stereo unspecified)
Second: CCOCC(=O)N1CCN(c2ccc(F)cc2)CC1
The “viability” value of the first is higher: 95.6% for the first, 91.1% for the second.

Compared with `O=C(Nc1ccc(Cl)cc1)C1CC2CCCC(C1)C2=O` (stereo unspecified), `CCc1ccc(NC(=O)c2c(Cl)nc(C)c(Cl)c2C)cc1` is lower in “viability” value: 101% for the first, 80.3% for the second.

`CCCC(C(=O)N1CCOCC1)N1C(=O)C2C3C=CC(C3)C2C1=O` (stereo unspecified) and `O=C(NC(=S)N1CCOCC1)c1ccc([N+](=O)[O-])cc1` are the same in “viability” value: 107% for the first, 107% for the second.

Going from `Cc1ccc(C(=O)Nc2c(C)cc(C)c3cccnc23)cc1` to `Cc1cccnc1NC(=O)c1cc2ccccc2oc1=O`, the “viability” value falls from 92.3% to 86.4%.

Compared with `Cc1c(C(=O)c2ccccc2)oc2ccc3ccccc3c12`, `COC(=O)Cn1nc(-c2ccccc2)c2ccccc21` is higher in “viability” value: 101% for the first, 102% for the second.

Going from `COc1ccc(-c2c(-c3ccsc3)oc3ccc(N4CCOCC4)cc23)cc1` to `COc1cc(OC)c2ccc(=O)oc2c1C(CC(=O)N1CCN(c2ccccc2)CC1)c1ccc2c(c1)OCO2` (stereo unspecified), the “viability” value rises from 84.5% to 108%.

Compared with `Cc1nn(C)c(C)c1C1C(C#N)=C(N)OC2=C1C(=O)CCC2` (stereo unspecified), `Cc1cc(C)n(-c2nc3ccccc3c(=O)n2OCC(=O)N(C)C)n1` is lower in “viability” value: 106% for the first, 102% for the second.

First: Cc1ccc(C)c(NC(=O)C2Cc3ccccc3CN2C(=O)OCc2ccccc2)c1 (stereo unspecified)
Second: Cc1ccccc1NC(=O)/C(C#N)=C\c1cc(C)n(-c2ccc(C(=O)O)cc2)c1C
The “viability” value of the first is higher: 107% for the first, 86.8% for the second.

First: NC(=O)CN1C(=O)C(O)(CC(=O)/C=C\C=C\c2ccccc2)c2ccccc21 (stereo unspecified)
Second: O=C(Cn1nnc2c(cnn2-c2ccccc2)c1=O)N1CCN(c2ccccc2F)CC1
The “viability” value of the first is higher: 105% for the first, 97.6% for the second.

Going from `C=CCC(Nc1ccccc1)C12C=CC(O1)C(C(=O)OC)=C2C(=O)OC` (stereo unspecified) to `COC(=O)c1c(C(=O)OC)c(C)n(Cc2ccco2)c1C`, the “viability” value falls from 106% to 102%.

Compared with `COc1cc(C(=O)N/N=C/c2ccc(OC(=O)c3cccc(C)c3)cc2)ccc1O`, `O=C(N/N=C/c1c(Cl)cccc1Cl)c1cccc(F)c1` is lower in “viability” value: 97% for the first, 88.5% for the second.

`Cc1ccc(SCc2c(C#N)c3ccccc3n2C)cc1` and `Cc1ccc(SCc2c(-c3ccccc3)nn(C)c2Cl)cc1` are the same in “viability” value: 93.7% for the first, 93.7% for the second.

Compared with `Clc1ccc(Cn2cc(/C=N/n3cnnc3)c3ccccc32)cc1`, `O=C(c1cccc(Cl)c1)N1CCN(Cc2ccccc2F)CC1` is higher in “viability” value: 88% for the first, 102% for the second.

Compared with `Nc1nc(Sc2ncccc2[N+](=O)[O-])n[nH]1`, `CCCSc1nnc(NC(=O)c2sc3nc(-c4cccs4)ccc3c2N)s1` is lower in “viability” value: 105% for the first, 89% for the second.

Compared with `Cc1nnnn1/C(=C\c1ccccc1)C(=O)OCC(=O)NC1CCCCC1`, `CCOC(=O)CNC(=O)CSc1ncnc2c1cnn2Cc1ccccc1` is lower in “viability” value: 105% for the first, 101% for the second.

Going from `CC1CCN(C(=S)NC(=O)c2ccccc2)CC1` to `CCC(C(=O)Nc1ccccc1N1CCCC1)c1ccccc1` (stereo unspecified), the “viability” value falls from 103% to 99.2%.

First: CCC(CC)c1nnc(NC(=O)c2cc(-c3ccccc3)nc3ccccc23)s1
Second: c1ccc(OCc2nnc(-c3ccccc3)o2)cc1
The “viability” value of the first is lower: 85.5% for the first, 89% for the second.

Going from `COc1cc(OC)c(OC)cc1/C=C1\CCC(C2CCCC2)C1=O` (stereo unspecified) to `COc1ccc(/C=N\NC(=O)c2sc(N)nc2C)cc1OC`, the “viability” value falls from 93.4% to 87.3%.

Going from `O=C(OCC(=O)c1c[nH]c2ccccc12)c1cccc([N+](=O)[O-])c1` to `COc1ccc([N+](=O)[O-])cc1NC(=O)c1ccc(Br)s1`, the “viability” value rises from 91.4% to 96.1%.

Compared with `CCOC(=O)c1nn(-c2ccc(Cl)cc2)cc1O`, `CN(NC(=O)c1c(Cl)cccc1Cl)c1cccc(Cl)n1` is lower in “viability” value: 98.1% for the first, 95% for the second.

Going from `S=c1nccc(-c2ccc3c(c2)CCO3)[nH]1` to `Cc1ccc(C(=O)Nc2nc3ccccc3s2)s1`, the “viability” value falls from 94.1% to 84.5%.

Going from `O=C1S/C(=C\C=C\c2ccco2)C(=O)N1c1ccccc1` to `c1ccc(CSc2nnc(-c3ccco3)o2)cc1`, the “viability” value falls from 100% to 98.6%.

Going from `O=C1CS/C(=N/N=C2C3CC4CC(C3)CC2C4)N1` to `C#C[C@]1(O)CC[C@H]2[C@@H]3CCC4=C(CCC(=O)C4)[C@H]3CC[C@@]21C`, the “viability” value rises from 95% to 104%.

Going from `NC(=S)N/N=C/c1ccc(/C=N/NC(N)=S)cc1` to `Cc1ccccc1/C=N\NC(=O)c1csnn1`, the “viability” value falls from 102% to 96%.

Going from `S=C(Nc1ccccc1)Nc1ccc(Cl)cn1` to `CCc1ccc(NC(=S)Nc2ccc3[nH]c(=O)[nH]c3c2)cc1`, the “viability” value rises from 92.4% to 94.7%.

First: CC(C)(C)c1nc2scc(-c3cccs3)c2c(=O)o1
Second: Cc1onc(-c2ccccc2Cl)c1C(=O)NCc1ccc2c(c1)cc(C)n2C
The “viability” value of the first is lower: 89.9% for the first, 98.7% for the second.

First: CC1(C)CCN2CCC(C)(C)c3c(O)ccc1c32
Second: Cc1cc(=O)[nH]c(N/N=C/c2c(O)n(-c3ccccc3)c(=O)c3ccccc23)n1
The “viability” value of the first is lower: 95.8% for the first, 97.6% for the second.

Compared with `CCOc1cc(CNCCN(C)C)c(Cl)cc1OCC(=O)NCCc1ccccc1`, `CCOC(=O)c1c(NC(=O)COC(=O)c2ncc(Cl)c(Cl)c2Cl)sc(C(=O)N(C)C)c1C` is higher in “viability” value: 88.7% for the first, 101% for the second.

In the case of `O=C(Cn1c(=O)n(CCCC(=O)NC2CCCC2)c(=O)c2ccccc21)NCCC1=CCCCC1`, the “viability” value is reported as 110% [at 20 µM].
